# Laboratory results published in the supplement of paper PMC8728848.
# The entries come from a sample that favours the strongest signals as a whole.
# Tests used:
# Test in all cases: glycan array binding signal (z-score within array); higher = stronger binding
# Conditions in all cases: glycan notation: IUPAC condensed, linker removed
# [1] = system: Fuc(a1-2)Gal6S(b1-4)Glc6S
# Summary of the method: (§1)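 From the Consortium for Functional Glycomics database, 3228 arrays were curated, keeping only those whose protein sequence was available. Binding is given as a within-array Z-score averaged across arrays sharing a protein sequence and across linkers. Negative Z-scores can be read as non-binding.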
# Fuc(a1-2)Gal = system: Fuc(a1-2)Gal
# Summary of the method: as §1
# [2] = system: Fuc(a1-2)[Gal(a1-3)]Gal(b1-3)GlcNAc
# Summary of the method: as §1
# [3] = system: Fuc(a1-2)[GalNAc(a1-3)]Gal(b1-3)GlcNAc(b1-2)Man(a1-3)[Fuc(a1-2)[GalNAc(a1-3)]Gal(b1-3)GlcNAc(b1-2)Man(a1-6)]Man(b1-4)GlcNAc(b1-4)[Fuc(a1-6)]GlcNAc
# Summary of the method: as §1
# [4] = system: Fuc(a1-2)[GalNAc(a1-3)]Gal(b1-4)GlcNAc(b1-2)Man(a1-3)[Fuc(a1-2)[GalNAc(a1-3)]Gal(b1-4)GlcNAc(b1-2)Man(a1-6)]Man(b1-4)GlcNAc(b1-4)GlcNAc
# Summary of the method: as §1
# [5] = system: Fuc(a1-2)[Gal(a1-3)]Gal(b1-4)GlcNAc
# Summary of the method: as §1
# [6] = system: Fuc(a1-2)[Gal(a1-3)]Gal(b1-4)[Fuc(a1-3)]GlcNAc
# Summary of the method: as §1
# [7] = system: Fuc(a1-2)[Gal(a1-3)]Gal(b1-4)[Fuc(a1-3)]Glc
# Summary of the method: as §1
# [8] = system: Fuc(a1-2)[GalNAc(a1-3)]Gal(b1-4)GlcNAc(b1-2)Man(a1-3)[Fuc(a1-2)[GalNAc(a1-3)]Gal(b1-4)GlcNAc(b1-2)Man(a1-6)]Man(b1-4)GlcNAc(b1-4)[Fuc(a1-6)]GlcNAc
# Summary of the method: as §1
# [9] = system: Fuc(a1-2)[GalNAc(a1-3)]Gal(b1-3)GlcNAc
# Summary of the method: as §1
# [10] = system: Fuc(a1-2)Gal6S(b1-3)GlcNAc
# Summary of the method: as §1
# [11] = system: Fuc(a1-2)[Gal(a1-3)]Gal(b1-3)GlcNAc(b1-3)GalNAc
# Summary of the method: as §1
# [12] = system: Fuc(a1-2)[GalNAc(a1-3)]Gal(b1-3)GalNAc(a1-3)[Fuc(a1-2)]Gal(b1-4)GlcNAc
# Summary of the method: as §1
# Fuc(a1-2)Gal6S(b1-4)Glc = system: Fuc(a1-2)Gal6S(b1-4)Glc
# Summary of the method: as §1
# [13] = system: Fuc(a1-2)[Gal(a1-3)]Gal(b1-3)GalNAc
# Summary of the method: as §1
# [14] = system: Fuc(a1-2)[GalNAc(a1-3)]Gal(b1-3)GlcNAc(b1-2)Man(a1-3)[Fuc(a1-2)[GalNAc(a1-3)]Gal(b1-3)GlcNAc(b1-2)Man(a1-6)]Man(b1-4)GlcNAc(b1-4)GlcNAc
# Summary of the method: as §1
# [15] = system: Fuc(a1-2)[Gal(a1-3)]Gal(b1-3)GlcNAc(b1-6)GalNAc
# Summary of the method: as §1
# [16] = system: Fuc(a1-2)[Gal(a1-3)]Gal(b1-4)GlcNAc(b1-2)Man(a1-3)[Fuc(a1-2)[Gal(a1-3)]Gal(b1-4)GlcNAc(b1-2)Man(a1-6)]Man(b1-4)GlcNAc(b1-4)GlcNAc
# Summary of the method: as §1
# [17] = system: Fuc(a1-2)[Gal(a1-4)]Gal(b1-4)GlcNAc
# Summary of the method: as §1
# [18] = system: Fuc(a1-2)[GalNAc(a1-3)]Gal(b1-3)GalNAc(b1-3)Gal(a1-4)Gal(b1-4)Glc
# Summary of the method: as §1
substance,measurement,setting,value
Actinohivin (Actinomycete K97),glycan array binding signal (z-score),[1],-0.121
same,glycan array binding signal (z-score),Fuc(a1-2)Gal,-0.161
same,glycan array binding signal (z-score),[2],-0.173
same,glycan array binding signal (z-score),[3],0.857
same,glycan array binding signal (z-score),[4],-0.143
"SiiE (Salmonella typhimurium), A0A0H3NVH0",glycan array binding signal (z-score),[5],-0.344
same,glycan array binding signal (z-score),[6],-0.019
AgI/II Vhelical-GFP (Streptococcus mutans),glycan array binding signal (z-score),[7],-0.293
same,glycan array binding signal (z-score),[3],-0.218
same,glycan array binding signal (z-score),[8],-0.212
"BambL (Burhholderia ambifaria), Q0B4G1",glycan array binding signal (z-score),Fuc(a1-2)Gal,5.01
"GspB (Streptococcus gordonii), Q939N5",glycan array binding signal (z-score),[2],-0.728
same,glycan array binding signal (z-score),[9],0.192
AgI/IIC123-GFP (Streptococcus mutans),glycan array binding signal (z-score),[10],4.98
same,glycan array binding signal (z-score),[11],-0.567
same,glycan array binding signal (z-score),[6],-0.047
same,glycan array binding signal (z-score),[12],-0.259
same,glycan array binding signal (z-score),[8],-0.549
LcI (Legionella pneumophila),glycan array binding signal (z-score),Fuc(a1-2)Gal6S(b1-4)Glc,-0.438
same,glycan array binding signal (z-score),[13],-0.622
same,glycan array binding signal (z-score),[14],-0.301
same,glycan array binding signal (z-score),[3],-0.427
Epa22,glycan array binding signal (z-score),[15],-0.605
same,glycan array binding signal (z-score),[16],-0.038
same,glycan array binding signal (z-score),[7],-0.341
same,glycan array binding signal (z-score),[17],1.84
same,glycan array binding signal (z-score),[18],-0.54
